# Experimental data from the supplement of paper PMC10338343.
# ± gives the standard deviation. In all, about 3,700 sequences were measured (“pre-steady-state target cleavage rate”: median about 0.02, highest 2% from about 0.23 on). Shown is part of a subset that was picked to be rich in the highest values.
# System: MILI (PIWIL2) piRISC loaded with Kctd7 piRNA (26 nt)
# Experiment: pre-steady-state target cleavage rate (min^-1); MIWI and MILI are mouse PIWI proteins and EfPiwi is from a freshwater sponge; tags in brackets are library labels; higher = faster piRNA-guided slicing of the target
# Settings: guide: Kctd7 piRNA 5'p-UGUUAAUCUCUCAGAGAAGGUGACAG; auxiliary factor: 500 nM mouse GTSF1
# Method: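 Cleave-'n-Seq: a library of target RNAs (target site embedded in constant flanks, ACAGCATTCCGCGTTAGTGATATCCG... 5' flank; DNA-blocked outside the site) at 0.1 nM was incubated with 1 nM active mouse MILI or MIWI piRISC (synthetic 5'-monophosphorylated piRNA guide) with or without 500 nM mouse GTSF1 at 33 °C for 1 min to 16 h. Uncleaved targets were sequenced and normalised to non-target controls, and the pooled three trials were fitted to a burst-and-steady-state model to give the pre-steady-state cleavage rate (min^-1; k3 is constrained to at most 1e-4). Sequence is the target site only; target names encode pairing extent (gX:gY) and contiguous / 1-mismatch / 2-mismatch / bulge geometry. Fits with R² ≤ 0 are excluded.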
row,Sequence,pre-steady-state target cleavage rate
1,UAGUGACUCACCUUCUCUGAGAGAUUAAAA,0.0677 ± 0.02
2,UAGUGAGUCACCAUCUCUGACAGAUUAACA,0.0409 ± 0.0068
3,UAGUGACAGACCUUCUGUGAGAGAUUAACA,0.087 ± 0.012
4,UAGUCUGUCACCUUCUCUGAGAGUUUAACA,0.238 ± 0.04
5,UAGUGUGUCACCUUCUCUGAGAGUUUAUGA,0.0769 ± 0.038
6,UAGUGAGUCACCUUCCUGAGAGAUUAACA,0.119 ± 0.038
7,UAGUGAGUCACCUUCUCUGAGAGAGUAACA,0.239 ± 0.063
8,UAGUGACUCACCUUCUCUGAGAGAUUAUGA,0.0729 ± 0.012
9,UAGUGAGUCACCUUCUCUGAGAGAUUAUCA,0.197 ± 0.037
10,UAGUGACAGUGGAACACUGAGACAUUAACA,< 0.0001
11,UAGUGUGUCACCUUCUCUGAGAGAUUGACA,0.25 ± 0.063
12,UAGUCUGUCACCUUCUGCUGAGAGAUUAACA,0.0816 ± 0.013
13,UAGUGACUCACCUUCUCUGAGAGCUUAACA,0.156 ± 0.022
14,UAGUGAGUACCUUCUCUGAGAGAUUAACA,0.113 ± 0.014
15,UAGUGACUCACCUUCUCUGAGAGAUUAUACA,0.114 ± 0.021
16,UAGUGUGUCACCUUCUCUGAGAGAUUAAA,0.234 ± 0.064
17,UAGUGACACACCUUCUCAGAGAGAUUAUGA,0.0269 ± 0.01
18,UAGUGACAGAACCUUCUCUGAGAGAUUAACA,0.0771 ± 0.01
19,UAGUGUGUCACCUUCUCUGAGAGUUUUACA,0.14 ± 0.046
20,UAGUGACAGUCCUUCUCUAAGAGAUUAACA,0.0523 ± 0.012
21,UAGUGACACAGGUUCUCUGAGAGAUUAAGA,0.00675 ± 0.0025
22,UAGUGUGUCACCUUCUCUGAGAGUAUAACA,0.181 ± 0.072
23,UAGUGACUCACCUUCUCUGAGAGAUUCACA,0.314 ± 0.091
24,UAGUCUGUCACCUUCUCAGAGAGAAUAACA,0.0517 ± 0.017
25,UAGUGAGUCACCUUCUCUGAGAGUUAACA,0.253 ± 0.077

row,Sequence,pre-steady-state target cleavage rate
1,UAGUGAGUCACCUUCUCUGAGAGUUUAUCA,0.132 ± 0.049
2,UAGUCUGUCACCUUCUCUGAGAGAUUCACA,0.265 ± 0.059
3,UAGUCUGUCACCUUCUCUGAGAGAUUUUGA,0.0133 ± 0.0061
4,UAGUGUGUCAGCUUCUCAGAGAGAUUAACA,0.0938 ± 0.0081
5,UAGUCUGUCUCCUUCUCUGAGAGAUUAUGA,0.0111 ± 0.0041
6,UAGUGACACACCUACUCUGAGACAUUAACA,0.0243 ± 0.0072
7,UAGUGACAGACCGUCUCUGAGAGAUUAACA,0.0355 ± 0.0065
8,UAGUCUGUCACCUUCUCUGAGAGUUAACA,0.278 ± 0.082
9,UAGUCUGUGACGUUCUCUGAGAGAUUAACA,0.147 ± 0.01
10,UAGUGACACACCUUCAGUGAGAGAUUAACA,0.0881 ± 0.016
11,UAGUGAGUCACCUUGUCUGAGAGAUUUUGA,0.0161 ± 0.0098
12,UAGUGUGUCACCUUCUCCGAGAGAUUAACA,0.373 ± 0.1
13,UAGUGUGACACCAUCUCUGAGAGAUUAACA,0.137 ± 0.011
14,UAGUGUGUCACCUUCUCUGAGAGAGUAACA,0.287 ± 0.056
15,UAGUGUGCACCUUCUCUGAGAGAUUAACA,0.196 ± 0.024
16,UAGUGGGUCACCUUCUCUGAGAGAUUAACA,0.175 ± 0.01
17,UAGUGACACAGGAUCUCUGAGAGAUAUUGA,< 0.0001
18,UAGUGUGUCACCCUUCUCUGAGAGAUUAACA,0.104 ± 0.016
19,UAGUCUGUCACCUUCUCUGAGAGAUUUAACA,0.245 ± 0.023
20,UAGUGACAGUCCUUCUCUGAGAGUAAUUGA [g8:g20:cont:t1A],< 0.0001
21,UAGUGACAGACGCUUCUCUGAGAGAUUAACA,0.0399 ± 0.0079
22,UAGUGAGUCACCUUCUCUGAGAGAUUGACA,0.208 ± 0.042
23,UAGUGAGUCACCUUCUCUGAGAGAUUAAAA,0.135 ± 0.037
24,UAGUCUGUCACCUUCUUGAGAGAUUAACA,0.07 ± 0.023
25,UAGUCUGUCACCUUCUCUGAGAGAAUUAACA,0.32 ± 0.051

row,Sequence,pre-steady-state target cleavage rate
1,UAGUCUGUCACCUUCUCUGAGAGAUUUUCA,0.12 ± 0.031
2,UAGUGACAGUGGAACUCUGAGAGUUAAACA,< 0.0001
3,UAGUGAGUCACCUUCUCGAGAGAUUAACA,0.0598 ± 0.015
4,UAGUCUGUCACCUUCUCUGAGAGUUAAACA,0.328 ± 0.096
5,UAGUGAGUCACCUUCUCUGAGAGAAUUACA,0.105 ± 0.048
6,UAGUCUGUCACCUUCUCUCAGAGAUUAACA,0.064 ± 0.0081
7,UAGUGACUCACCUUGUCUGAGACAUUAACA,0.0647 ± 0.011
8,UAGUGACACACCUUCUCUCAGAGAUUAUGA,0.00858 ± 0.0045
9,UAGUGACAGUGCUUCUCUGAGAGAUUAACC [g2:g19:cont:t1C],0.0223 ± 0.0053
10,UAGUGAGUCACCUUCUCUGAGAGAUCAACA,0.0788 ± 0.025
11,UAGUGUGUCACCUGCUCUGAGAGAUUAACA,0.157 ± 0.012
12,UAGUGUGUCACCUUCUCUGAGAGAUUUACA,0.266 ± 0.047
13,UAGUGAGUCACCUUCUCUGAGAGUUUAACA,0.277 ± 0.061
14,UAGUGAGUCACCUUCUCAGAGAGAUUUACA,0.0954 ± 0.024
15,UAGUGAGUCACCUUCUCUGCGAGAUUAACA,0.0952 ± 0.015
16,UAGUGACACAGCUUCUCUGAGAGAUAAACA,0.0211 ± 0.0068
17,UAGUGACACAGGUUCUCUGAGAGAUUAACA,0.0267 ± 0.0054
18,UAGUCUGUCACCUUCAGAGAGAGAUUAACA,0.0227 ± 0.0099
19,UAGUGACUCACCUUCUCUGAGAGAUUAAA,0.13 ± 0.031
20,UAGUCAGUCACCUUCUCUGAGAGUUUAACA,0.261 ± 0.041
21,UAGUCUUGUCACCUUCUCUGAGAGAUUAACA,0.341 ± 0.058
22,UAGUCUGUCACCUUCUCUGAGAAAUUAACA,0.143 ± 0.018
23,UAGUGACAGUCAUUCUCUGAGAGAUUAACA,0.00865 ± 0.0029
